# RmlC RmlD mix: mixture blocks RmlC and RmlD coupled enzyme activity; hit rate 0.39% among 110,000; inhibition, % at 5.5 µM; RmlC/RmlD coupled enzyme inhibition, 384-well mixture HTS; in the data active = inhibition above about 30%, passing the limit was not always enough; inconclusive = no clear call, values can overlap the other calls
# HIV RNase H inh-1: inhibitors of HIV-1 reverse transcriptase RNase H. P04585. RT-RNase H RNA/DNA duplex cleavage, fluorescence. inhibition, % at 10 µM. hit rate 1.9% among 65,000; in the data active = inhibition above about 50%
# HIV RNase H inh-2: confirmation of HIV-1 reverse transcriptase RNase H inhibitors; hit rate 39% among 1,000; shares compounds with HIV RNase H inh-1; inhibition, % at 10 µM; Recombinant RT RNase H, fluorescent RNA/DNA duplex cleavage; AID 651; in the data active = inhibition above about 48%; inconclusive = no clear call, values can overlap the other calls
# An asterisk follows results filed as active; ? = inconclusive; / = no result shown. The entries come from a sample that favours hits as a whole.
SMILES,RmlC RmlD mix,HIV RNase H inh-1,HIV RNase H inh-2
O=C(COC(=O)c1cc(-c2ccco2)nc2ccccc12)NCc1ccccc1,-27.1,/,/
COc1ccc(OC)c(C(=O)COC(=O)c2ccccc2O)c1,-7.2,-10.1,/
CCC1CCc2c(sc(NC(=O)c3ccco3)c2C(N)=O)C1 (stereo unspecified),-2.9,/,/
COc1ccc(C2C(C(C)=O)=C(C)Nc3ncnn32)cc1OC (stereo unspecified),-15.9,-5.8,/
Cc1cc(NC(=O)CSc2nc3ccccc3c(=O)n2Cc2ccc(F)cc2)no1,-5.2,68.0*,21.7
O=C(CSc1nc2c(c(=O)[nH]1)CCC2)Nc1cccc(Cl)c1,-8.5,87.3*,38.0
C1=C(c2ccc(-c3ccccc3)cc2)Nc2ncnn2C1c1ccco1 (stereo unspecified),12.5,89.7*,51.7*
O=C1CC(C2CCCO2)C(=O)N1c1ccccc1 (stereo unspecified),-15.4,/,/
O=C(CN1CCN(S(=O)(=O)c2ccc(Cl)cc2)CC1)Nc1ccc2c(c1)OCCO2,-13.7,-7.0,/
COc1ccc(-c2cc(C(=O)Nc3cnn(Cc4ccccc4C)c3)no2)cc1OC,16.8,86.5*,17.4
CCc1nnc(NC(=O)CSc2nc3cccnc3n2Cc2ccccc2)s1,-4.2,/,/
Cc1nc(N2CCN(C(c3ccccc3)c3ccccc3)CC2)[nH]c(=O)c1C,4.4,2.8,/
CCOC(=O)c1sc(N(C)C)nc1-c1ccccc1,9.1,/,/
N#Cc1cc2c(nc1SCC(=O)Nc1sc3c(c1C#N)CCC3)CCCCC2,-8.9,66.2*,22.6
CCC(=O)c1cc2c(C)cc(=O)oc2c(C)c1O,11.6,-4.2,/
Cc1cc(C(=O)Nc2sc3c(c2C#N)CCC3)no1,10.9,22.4,/
CCOC(=O)CCc1c(C)nc(SCCCn2c(=O)[nH]c3ccccc32)c(C#N)c1C,6.5,85.7*,19.9
O=S(=O)(c1cccs1)N1CCN(CC(O)COc2cc(Cl)ccc2Cl)CC1 (stereo unspecified),8.1,-13.0,/
CCc1c(C)nc(N)n2c(SCC(=O)N3CCN(c4ccccc4OC)CC3)nnc12,/,-4.9,/
CCOC(=O)c1c(-c2cccs2)csc1NC(=O)c1ccco1,22.2,28.1,/
C=CCN(C(=O)c1cccc(S(=O)(=O)N2CCN(C)CC2)c1)c1nc(-c2ccccc2)cs1,-0.5,/,/
CCNc1ccc(Br)cc(C(=O)/C=C/c2ccc(Cl)cc2Cl)c1=O,-2.4,/,/
CCc1nnc(NC(=O)Cn2c(=O)oc3ccccc32)s1,8.1,/,/
O=C(Nc1sc2c(c1C(=O)O)CCC2)c1cccs1,/,-1.0,/
C=CCn1c(Cc2cccs2)nnc1SCC(=O)c1cccc(Br)c1,-6.5,14.6,/
SMILES,RmlC RmlD mix,HIV RNase H inh-1,HIV RNase H inh-2
CC(=O)Nc1nc(=S)ss1,2.6,64.2*,39.1
Cc1cc(NC(=O)c2ccc3c(c2)C(=O)N(C)C3=O)no1,3.4,/,/
COc1cccc(C=Nc2ccc3c(c2)OCCO3)c1O,/,-2.1,/
Cc1cccc(NC(=O)CSc2nc(N)c(NC(=O)c3cccs3)c(=O)[nH]2)c1C,-4.7,/,/
O=C(NCc1ccco1)c1c2c(nc3ccccc13)CCC2,/,64.8*,21.9
CCN1C(=O)/C(=C2/Sc3ccc(OC)cc3N2C)SC1=Nc1cccc(O)c1,0.0,51.2*,27.6
COc1ccc(-c2cc3nc4n(c(=O)c3s2)CCOC4)cc1,/,-2.7,/
CC(C)(O)C#Cc1ccc(C(=O)NCc2cccs2)s1,8.0,64.8*,37.9
COc1ccc(C2CC(c3ccccc3)=NN2c2ccc(/C=N/NC(=O)c3ccncc3)cc2)cc1 (stereo unspecified),7.8,/,/
CCn1c(SCC(=O)c2ccc(O)c(O)c2)nnc1-c1ccccc1OC,-3.9,81.3*,62.1*
C=C(C)CSc1nc(N)c2c(C)c(C)sc2n1,-4.5,-6.0,/
COc1ccc2nc(S(=O)Cc3ncc(C)c(OC)c3C)[nH]c2c1 (stereo unspecified),-10.4,76.2*,18.3
COc1ccc(CCN2C(=O)c3ccncc3C2=O)cc1OC,-35.2,/,/
C=CCn1c(=O)[nH]c2cc(C(=O)N3CCN(c4cc(C)ccc4C)CC3)ccc2c1=O,/,79.6*,31.5
COc1ccc(N2CCN(c3ncnc4c3cnn4-c3ccc(C)cc3C)CC2)cc1,7.7,3.8,/
COc1cccc(NC(=O)CSc2nncn2N)c1,5.2,-1.5,/
CCn1c(SCC(=O)Nc2cccc(NC(C)=O)c2)nnc1C(C)C,1.1,-0.7,/
CC(C)CC(=O)Nc1nc(=S)ss1,1.6,/,/
Cc1oc(-c2ccc(Cl)cc2)cc1-c1nn2c(-c3ccoc3C)nnc2s1,14.3,86.2*,55.2*
O=C(Oc1ccc(-c2cnc3ccccc3n2)cc1)c1ccco1,-15.4,72.6*,?
Cc1cccc(N2CCN(S(=O)(=O)c3ccc4c(c3)n(C)c(=O)c(=O)n4C)CC2C)c1 (stereo unspecified),3.2,56.8*,?
CCSc1nnc(NC(=O)C2Cc3ccccc3CN2C(=O)c2ccco2)s1 (stereo unspecified),-4.9,53.3*,?
CC(C)(C)S(=O)(=O)c1c(C(=O)O)cccc1C(=O)O,6.8,-2.4,/
CCOC(=O)Cc1nnc2c(Nc3ccc(Cl)cc3)nc3nonc3n12,-8.9,-31.8,/
O=C(NCC(=O)N(c1cccc(F)c1)C(C(=O)NCC1CCCO1)c1ccccc1)c1ccco1 (stereo unspecified),-15.1,-2.7,/
SMILES,RmlC RmlD mix,HIV RNase H inh-1,HIV RNase H inh-2
COc1cccc(-c2cc(C(F)(F)F)n3ncc(C(=O)NCC4CCCO4)c3n2)c1 (stereo unspecified),7.8,-21.9,/
CC(C)OC(=O)c1cccnc1SCc1cc(=O)n2ccccc2n1,8.6,-18.0,/
COC(=O)Nc1nnc(-c2ccncc2)s1,10.9,66.8*,?
COc1ccc(-c2c(C#N)c(SCC(N)=O)nc3c2CCCC3)cc1,-10.5,/,/
COc1ccc2nc(SCC(=O)Nc3c(C)cccc3C)[nH]c2c1,4.5,/,/
O=C(CSc1n[nH]c(-c2ccncc2)n1)c1ccccc1,3.9,-4.8,/
O=C(O)c1cccc(NC(=O)c2cccc(S(=O)(=O)N3CCCCC3)c2)c1,6.1,-9.3,/
O=C(O)C1CSCN1S(=O)(=O)c1cccc2nsnc12 (stereo unspecified),3.7,62.1*,-2.6
O=c1c2ccccc2sn1-c1ccccc1,8.1,/,/
CCOC(=O)c1cnc(SCC(=O)Nc2cc(OC)cc(OC)c2)nc1N,7.0,-2.6,/
CC1(C)Cc2c(C#N)c(N)sc(=S)c2CO1,8.9,82.2*,40.2
O=C(/C=N/O)NCCN1CCCCC1,-0.6,71.5*,23.2
N#CC1=C(N)SC(N)=C(C#N)C1c1ccnc2ccccc12,-9.3,64.9*,60.4*
C=CCOC(=O)c1sc(N2C(=O)c3oc4ccccc4c(=O)c3C2c2ccco2)nc1C (stereo unspecified),/,36.2,/
Fc1ccc(/C=N/n2c(-c3cccs3)n[nH]c2=S)cc1,-13.1,/,/

# Source: PubChem BioAssay
